Source: PubChem BioAssay
BoNT A protease = inhibitors of Botulinum neurotoxin A light chain protease; multiplex microsphere protease substrate cleavage, flow cytometry; inhibition, % at 10 µM; 360,000 tested, 0.17% active; AID 588499; further: plate controls were buffer without enzyme for full effect and enzyme alone for no effect
Anthrax LF inh2 = blocks Bacillus anthracis lethal factor protease | P15917 | multiplex microsphere protease cleavage assay, LF | inhibition, % at 10 µM | 360,000 tested, 0.12% active | AID 588501; further: plate controls were buffer without enzyme for full effect and enzyme alone for no effect
Target sequence (P15917 whole entry, looked up): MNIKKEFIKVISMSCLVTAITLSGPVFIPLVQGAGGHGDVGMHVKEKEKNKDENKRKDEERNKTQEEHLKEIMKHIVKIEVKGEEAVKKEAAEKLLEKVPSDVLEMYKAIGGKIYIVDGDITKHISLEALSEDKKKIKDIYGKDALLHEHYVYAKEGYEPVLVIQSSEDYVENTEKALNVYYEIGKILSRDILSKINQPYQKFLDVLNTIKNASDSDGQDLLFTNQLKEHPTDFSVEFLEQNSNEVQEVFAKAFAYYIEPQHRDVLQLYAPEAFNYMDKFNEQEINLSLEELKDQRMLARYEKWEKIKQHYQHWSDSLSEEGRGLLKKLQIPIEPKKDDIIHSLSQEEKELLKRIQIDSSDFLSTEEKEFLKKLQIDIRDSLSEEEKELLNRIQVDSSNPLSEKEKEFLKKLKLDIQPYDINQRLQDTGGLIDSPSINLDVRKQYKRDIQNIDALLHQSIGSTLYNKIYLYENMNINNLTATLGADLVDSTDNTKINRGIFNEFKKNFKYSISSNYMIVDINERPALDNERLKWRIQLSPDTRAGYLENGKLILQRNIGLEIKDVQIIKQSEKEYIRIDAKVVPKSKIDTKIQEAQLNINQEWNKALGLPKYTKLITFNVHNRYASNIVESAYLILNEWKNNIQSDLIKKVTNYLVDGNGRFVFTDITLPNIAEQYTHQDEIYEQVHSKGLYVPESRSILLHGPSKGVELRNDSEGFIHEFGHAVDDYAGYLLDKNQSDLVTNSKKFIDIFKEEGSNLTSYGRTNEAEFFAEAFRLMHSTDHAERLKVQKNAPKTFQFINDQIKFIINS
Bead autofluor = compound fluorescence in toxin protease inhibitor counterscreen; fluorescence intensity (concentration not given with the values); 360,000 tested, 3.1% active; compound autofluorescence counterscreen, microsphere flow cytometry; stronger effect = higher value; in the data active means fluorescence intensity above about 16000; inconclusive means no clear call, values can overlap the other calls
BoNT-F LC inh = blocks Botulinum neurotoxin F light chain protease | inhibition, % at 10 µM | 360,000 tested, 0.22% active | AID 588497 | Multiplex microsphere protease cleavage assay, flow cytometry; in the data active means inhibition above about 35%, passing the limit was not always enough; inconclusive means no clear call, values can overlap the other calls; further: plate controls were buffer without enzyme for full effect and enzyme alone for no effect
Numbers without * were called inactive; ? = inconclusive. Rows were chosen to be rich in hits. Some 3.5% of all compounds tested hit in one or more screens of this group. Unless noted, no stated cut-off is given here; in the data, active means inhibition above about 30%; inconclusive means no clear call, values can overlap the other calls; inactive means below that.

SMILES | BoNT A protease | Anthrax LF inh2 | Bead autofluor | BoNT-F LC inh
COc1cc(N2CCCC2)c(OC)cc1/C=C(/C#N)c1cccc(F)c1 | 4.6 | -9.6 | 23531* | 48.1*
O=C(NCc1ccccc1)c1cccc(OCC(=O)N2CCN(C(=O)c3ccco3)CC2)c1 | ? | 3.0 | 20088* | 1.4
CN(CCc1ccccn1)Cc1ccc(Cl)cc1Cl | -4.3 | 0.4 | 24561* | -3.1
O=C(COC(=O)c1cnccn1)NCc1ccccc1 | -0.6 | 0.7 | 20877* | -3.7
N/C(=N\OC(=O)Cc1cccs1)c1ccccc1 | 1.5 | -1.0 | ? | 0.8
O=C(CSc1nnc(-c2ccccc2)n1CC1CCCO1)N1CCCC1 (configuration not stated) | -0.1 | 3.5 | 3369 | -1.2
CC(C)CNC(=O)c1ccc(-c2ccc(F)c(F)c2)c2ccoc12 | -0.3 | -1.8 | 3031 | -8.0
COc1ccc(S(=O)(=O)N2CCCCC2)cc1NS(=O)(=O)c1ccc(CNC(C)=O)cc1 | -0.5 | -9.6 | 3829 | -1.6
CCOC(=O)CC(=O)CSc1nc(C)cc(C)c1C#N | 1.2 | 0.7 | 3716 | -6.2
O=C(O)CSCNC(=O)C12CC3CC(CC(C3)C1)C2 | -1.1 | -3.9 | 16463* | -4.0
NC(=O)Nc1ccc(C(=O)OCC(=O)c2c[nH]c3ccccc23)cc1 | -0.6 | -1.5 | 3902 | -10.8
Cc1nn(C(C)C(=O)NNC(=S)Nc2ccc(F)cc2)c(C)c1[N+](=O)[O-] (configuration not stated) | -2.1 | -1.3 | 24064* | -1.4
CCOc1ccc(OCC)c(NC(=O)C2CCN(c3cnccn3)CC2)c1 | 0.3 | -0.7 | 4728 | 1.5
CC(OC(=O)CNC(=O)c1ccc(F)cc1)C(=O)Nc1ccc(S(=O)(=O)N2CCOCC2)cc1 (configuration not stated) | -0.2 | -5.2 | 8010 | 2.4
CC1(C(=O)NS(=O)(=O)c2cccc(Cl)c2)CCN1C(=O)c1ccccc1 (configuration not stated) | -0.5 | -1.7 | 3457 | -0.1
O=C(/C=C\c1ccc(-c2ccccc2)o1)c1ccccc1 | 66.4* | 26.7 | 2216 | 21.3
O=C1CCC(=O)N1CC(=O)N1CCCc2ccccc21 | -0.5 | -2.5 | 3081 | 6.9
CC(C)(O)C#Cc1ccc(CN2CCCC(CNC(=O)c3ccco3)C2)cc1 (configuration not stated) | 1.1 | -4.6 | 5891 | 4.8
O=C(CSc1nnc(-c2cccnc2)n1-c1ccccc1)Nc1ccccc1 | -1.9 | -6.8 | 9420 | -14.4
CCOc1ccccc1NC(=O)COC(=O)C1CC(=O)N(c2c(C)cccc2C)C1 (configuration not stated) | 0.0 | -17.9 | 3781 | -3.0
CC1=NC(Nc2nc(C)c3ccccc3n2)=NC(C)(C)C1 | 1.8 | 4.8 | 24864* | -8.2
CC1(C(=O)NS(=O)(=O)c2ccccc2Cl)CCN1C(=O)Cc1cc(F)ccc1F (configuration not stated) | -0.6 | 0.5 | 3486 | -4.2
Cc1cc(C)nc(N2CCCC(C(=O)Nc3nc4ccc(S(C)(=O)=O)cc4s3)C2)n1 (configuration not stated) | 2.5 | 1.1 | 22009* | 0.9
Cn1c(C(=O)N2CCN(Cc3ccc4c(c3)OCO4)CC2)cc2sccc21 | -1.3 | -3.6 | 16552* | -1.4
Cc1ccc(-n2cc(CCCCCCCCC(=O)O)nn2)cc1 | -1.1 | -4.6 | 4336 | 0.9
SMILES | BoNT A protease | Anthrax LF inh2 | Bead autofluor | BoNT-F LC inh
O=C(CSc1nnc(-c2ccco2)n1CC1CCCO1)N1CCCCC1 (configuration not stated) | 1.8 | 1.4 | 21580* | 2.2
Cc1ccc(C)c(NC(=O)Nn2cnnc2)c1 | -3.9 | -3.7 | 5205 | -14.2
COC(=O)c1ccc2nc(C3CCCCC3)c(Cc3ccc(C)cc3)n2c1 | 2.4 | -3.3 | 6986 | -1.3
Cc1c([C@@H]2C[C@H]3CN(Cc4cccc(Cl)c4)C(=O)[C@]34CCCN24)cnn1C | -1.3 | -1.1 | 8790 | -1.3
O=C(Nc1ccc(Oc2ccccc2)cc1)C1CCCN(c2ncccn2)C1 (configuration not stated) | 3.1 | -3.8 | 21093* | 7.0
Cc1ccccc1-c1nc(CS(=O)CC(=O)NCCCN(C)c2ccccc2)c(C)o1 (configuration not stated) | -1.3 | -10.8 | 9328 | -21.7
CC1Oc2ccccc2N(CC(=O)c2ccccc2)C1=O (configuration not stated) | 0.6 | 0.3 | 11434 | -2.2
O=S1(=O)N=C(c2ccccc2)c2ccccc21 | 0.5 | -6.5 | 5928 | -5.9
O=C(NCCNC(=O)c1ccc(Cl)cc1Cl)c1cnccn1 | -1.9 | 11.5 | 2868 | -1.1
Cc1ccc(NC(=O)c2cc(S(=O)(=O)N3CCC4(CC3)OCCO4)ccc2F)cc1 | 3.1 | 0.4 | 22105* | 5.4
CCCCCN(C(=O)CCC(=O)OCCOc1ccccc1Cl)c1c(N)n(CCCC)c(=O)[nH]c1=O | 4.2 | -4.0 | 4847 | -7.9
C=CCn1c(SCC(=O)C(C)(C)C)nnc1-c1ccccn1 | -0.3 | -1.5 | 20695* | -0.4
O=C(/C(=C/c1ccc(Cl)cc1)c1nc2ccccc2[nH]1)c1cccs1 | -1.5 | -3.0 | 16724* | -3.2
COc1ccc(Oc2ccc(N/C=C3/CCCC3=O)cc2)cc1 | -0.7 | -5.8 | 2570 | -8.1
CCN(CC)C(=O)[C@H]1C[C@H](CC(=O)NCCC2=CCCCC2)C(=O)N2CCc3c([nH]c4ccc(Cl)cc34)[C@]12C | 0.3 | 1.7 | 3088 | -6.7
Oc1ccc(C[C@H]2CNC(=S)N2CC2CCCN2C[C@H](Cc2ccccc2)N2C[C@H](Cc3ccc(O)cc3)N(CCc3ccccc3)C2=S)cc1 (some centres not stated) | -0.2 | -3.6 | 2945 | -7.8
Nc1nnc(CCCCCc2nnc(N)s2)s1 | -0.3 | -0.4 | 4328 | 3.8
CCCCCCCCNc1ncnc2[nH]ncc12 | -0.4 | -6.9 | 3670 | -9.2
CC(C)c1ccc(C(=O)OCC(=O)Nc2cccc(S(=O)(=O)NC3=NCCC3)c2)cc1 | -0.1 | -3.3 | 3646 | 3.8
O=C(NCCCNC(=O)c1ccc(F)cc1)c1ccc(F)cc1 | 1.0 | -5.5 | 4063 | 57.0*
Cc1cccc(-n2c(C)cc(/C=N/NC(=O)c3ccc(CN4CCOCC4)cc3)c2C)c1 | -1.2 | -3.2 | 11405 | -9.3
O=C(Cn1[nH]c(=O)c2ccccc2c1=O)NC1CCN(Cc2ccccc2)CC1 | -2.2 | -1.3 | 23670* | -0.3
CC1(C)CC(=O)c2c(O)cc(OCc3ccc([N+](=O)[O-])cc3)cc2O1 | ? | -2.1 | 24979* | -3.3
CC1=C(C(=O)Nc2ccccc2)C(c2ccco2)NC(=O)N1 (configuration not stated) | 1.1 | -3.8 | 9478 | 5.2
O/N=C(/CCc1ccccc1)C1(O)CCCCC1 | 0.9 | 1.8 | 7896 | 5.3
SMILES | BoNT A protease | Anthrax LF inh2 | Bead autofluor | BoNT-F LC inh
C=CCOn1c(=O)c(-c2cccs2)[n+]([O-])c2ccccc21 | 4.0 | 2.8 | 21222* | 2.2
CC(Oc1ccc2ccc(=O)oc2c1)C(=O)NC(Cc1c[nH]c2ccc(O)cc12)C(=O)O (configuration not stated) | 0.1 | 2.1 | 4906 | 5.1
N#Cc1c(NC(=O)/C=C/C(=O)O)sc2c1CCN(Cc1ccccc1)C2 | 6.0 | -12.1 | 6612 | -65.4
Nc1nc(Br)c2c(F)cccc2c1-c1ccccc1 | -4.1 | 1.1 | 21859* | -4.9
CCN(CC)c1ccc(C=N/C(C#N)=C(\N)C#N)cc1 | 3.5 | -3.8 | 17577* | -7.9
O=C1CC(c2ccccc2)CC2=C1CN(C1CCCCC1)CN2 (configuration not stated) | -3.0 | -6.6 | 23766* | -6.8
COc1cccc(N2C(=O)C(CC(=O)Nc3ccccc3)N(C3CCCCC3)C2=O)c1 (configuration not stated) | 3.0 | -3.6 | 19391* | 5.6
